Screening results deposited in PubChem BioAssay by several laboratories.
IDE act: human IDE activators in live cells, primary screen, fluorescence polarization, HEK cells, FAbeta-B substrate; Insulin-degrading enzyme (Homo sapiens), P14735; FAbeta-B cleavage; 0% vehicle, 100% cell-free pure enzyme wells; activation, % at 5.96 µM; 0.073% of 340,000 active; AID 493087, 2011;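 active means activation above the mean of all tested compounds plus 3 SD, set per screening campaign, cut at about 17% in these data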
CRFR2-BP ag: agonists of CRF-BP/CRF-R2 complex, primary screen, cell-based, HEK293, calcium dye fluorescence, uHTS | calcium dye fluorescence (FLIPR); percent of saturating CRF peptide response | activation, % at 13.2 µM | 0.46% of 350,000 active | AID 588473, 2011;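 active means activation of at least 50%, plus an integration ratio under a set limit after plate pattern correction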;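 further: plate controls were neutral control wells without compound for no effect and CRF at EC100 for full effect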
CRFR2-BP antag: antagonists of CRF-BP/CRF-R2 complex, primary screen, cell-based, HEK293, calcium dye fluorescence, uHTS | CRF-induced calcium fluorescence | inhibition, % at 11.8 µM | 0.59% of 350,000 active;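 active means inhibition of the ligand-induced calcium signal above about 50% at the single tested concentration, limit read from the data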
IDE cell inh: human IDE inhibitors in live cells, primary screen, fluorescence polarization, HEK cells, FAbetaB substrate; Insulin-degrading enzyme (Homo sapiens), P14735; FAbetaB cleavage; inhibition, % at 5.59 µM; 0.41% of 320,000 active; AID 434962, 2010;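 active means percent inhibition above the average of all tested compounds plus 3 SD, set per screening campaign, cut at about 16% in these data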;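 further: IDE supplied by intact live HEK cells; FP after avidin binding of uncleaved biotin substrate so inhibition keeps polarization high; 0% = DMSO wells and 100% = 60 µM reference IDE inhibitor Ii1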
TPT1 inhibitor: Candida albicans TPT1 enzyme inhibitors, primary screen, biochemical, fluorescence polarization | recombinant caTPT1, FP RNA substrate dephosphorylation | 0.81% of 300,000 active | tRNA 2'-phosphotransferase TPT1 (Candida albicans SC5314) | inhibition, % at 5 µM;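 active means inhibition above the mean of all tested compounds plus 3 SD, set per screening campaign, cut at about 24% in these data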;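 further: plate controls were DMSO alone for no effect and ferristatin control at 100 nM for full effect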
Myeloid diff 2: induction of myeloid progenitor differentiation, primary screen, cell-based, flow cytometry, MLPCN library | ER-HoxA9 myeloid progenitors, lysozyme-GFP differentiation | calls only at 10 µM | 1% of 360,000 active;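 active means normalized GFP-positive differentiation at or above the plate's own cutoff, the solvent-only control mean plus 3 SD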;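 further: cells exposed to compound for four days before flow analysis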
TPT1 inh confirm: Candida albicans TPT1 inhibitors, confirmation, biochemical, fluorescence polarization, triplicate; AID 2149, 2009; 74% of 2,400 active; recombinant caTPT1, RNase T1 coupled; inhibition, % at 5 µM; shares compounds with TPT1 inhibitor;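 active means inhibition above the primary screen limit, the mean inhibition of all tested compounds plus 3 SD, cut at about 25% in these data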
RNase T1 counter: RNase T1 inhibitors, counter-screen for TPT1 inhibitor project, biochemical, fluorescence polarization; shares compounds with TPT1 inhibitor; RNase T1 cleavage, 1536-well; inhibition, % at 5 µM; 83% of 2,400 active; AID 2153, 2009;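 active means inhibition above the solvent-only control well mean plus 3 SD, limit set per screening run, cut at about 23% in these data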;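 further: plate controls were DMSO wells with enzyme for no effect and wells without RNase T1 for full effect; inhibitors block cleavage so intact labeled substrate keeps polarization high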
Target sequence (P00651 whole entry, looked up): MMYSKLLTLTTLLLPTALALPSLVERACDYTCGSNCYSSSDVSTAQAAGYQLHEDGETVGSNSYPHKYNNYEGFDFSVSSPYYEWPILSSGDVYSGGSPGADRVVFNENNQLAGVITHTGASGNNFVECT
Numbers without * were called inactive; i = inactive; ? = inconclusive; . = no result given; + = active, no number. An excerpt weighted towards active compounds, which were near 2.6% of everything screened.

SMILES	IDE act	CRFR2-BP ag	CRFR2-BP antag	IDE cell inh	TPT1 inhibitor	Myeloid diff 2	TPT1 inh confirm	RNase T1 counter
CCC(C(=O)O)N1C(=O)/C(=C/c2cccn2C)SC1=S (stereo not given)	-2	3	17	9	118*	i	124*	130*
COC(=O)C(=O)C/C(=N/Nc1ncnc2ccccc12)c1ccc(Cl)cc1	0	21	-33	2	58*	+	13	18
CCN(CC)c1ccc(N=Nc2ncn[nH]2)cc1	.	-3	9	5	25*	i	24*	35*
Cc1cc(O)c(C(=O)/C=C/c2ccc(Cl)cc2)c(=O)o1	-2	7	-7	4	36*	i	10	13
CCOC(=O)C1(CC2CCCCO2)CCN(C(=O)Nc2ccc3c(c2)OCO3)CC1 (stereo not given)	2	0	11	-4	38*	i	0	18
COCCCNC(=O)/C(C#N)=C1\N=C(NC(=O)c2cccs2)c2ccccc21	2	0	-5	-1	31*	i	10	15
Cc1nn(C)c(Oc2cccc(Cl)c2)c1C(=O)Nc1ccc(F)cc1F	6	0	14	7	1	i	.	.
COCCCn1c(O)c(/C=C2\N=C(C#N)C(=Nc3ccc(C)cc3)O2)sc1=S	-12	9	-21	10	79*	i	80*	85*
CC(C)Cn1c(=O)c(C(=O)Nc2cnccn2)c(O)c2ccccc21	3	2	2	7	0	i	.	.
CCOC(=O)CN1C(=O)S/C(=C/C=C/c2ccc(N(C)C)cc2)C1=O	-18	90*	-127	8	87*	i	87*	88*
N#CC1=C(N)SC(N)=C(C#N)C1Cc1ccccc1	-7	47	-42	12	63*	i	50*	59*
Nc1ccc(/C=C/C(=O)c2ccco2)cc1	-11	81*	-72	15	73*	i	81*	92*
Oc1[nH]c2ccccc2c1N=Nc1ccccc1F	-18	145*	-77	6	138*	i	129*	130*
COc1ccc(OC)c(CCNC(=O)Cn2ccc3cc(S(=O)(=O)N4CCCC4)ccc32)c1	7	0	-5	7	1	i	.	.
O=C(O)CCN1C(=O)/C(=C/c2ccc(-c3nc4ccccc4s3)o2)SC1=S	-4	37	-18	1	31*	+	46*	66*
O=C(/C=C/[C@H]1O[C@@H](n2ccc(=O)[nH]c2=O)[C@H](O)[C@@H]1O)NCCN1CCOCC1	.	.	.	.	.	i	.	.
CC(NC(=O)Nc1ccc(O)cc1)(C(F)(F)F)C(F)(F)F	3	1	-7	2	-8	i	.	.
O=C1/C(=C/c2c[nH]c3ccccc23)CCC/C1=C\c1c[nH]c2ccccc12	-42	6	-31	5	51*	?	147*	137*
Cc1ccnc(NC(=O)C2CCN(S(=O)(=O)c3ccc4ccccc4c3)CC2)c1	0	0	21	1	0	i	.	.
O=C(O)C1Nc2c(O)cc(Cl)c([N+](=O)[O-])c2C2C=CCC12 (stereo not given)	9	1	15	-3	84*	i	15	10
Cc1ccc(NC(=O)c2ccc(NCCN)c([N+](=O)[O-])c2)cc1	-2	-1	4	2	-1	i	.	.
